Experimental data published in PubChem BioAssay AID1490 (National Center for Advancing Translational Sciences (NCATS), 2009).
Several values for one entry are separate records, joined by “and”; a condition that tells them apart may be missing. Equal values may be shown once. The whole screen tested about 310,000 compounds, of which about 11,000 (3.5%) were called active. Another 4% or so got no clear call; they are omitted. The sample holds actives, similar compounds and a random draw of the others, so the mix is not that of the screen. A structure can be active in one record and inactive in another. Unmarked numbers belong to inactive results. The call rests on the fitted dose curve; in most records, active means well fitted inhibition curve with a large enough effect; inconclusive means small, poorly fitted or top-dose-only effect, or another doubt; inactive means no such curve, though single readings can be large or run the other way.

Target: 4'-phosphopantetheinyl transferase ffp (Bacillus subtilis) (UniProt Q9F4F7)
Test: qHTS Assay for Inhibitors of Bacillus subtilis Sfp phosphopantetheinyl transferase (PPTase);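 further: the enzyme is Sfp with the accession as filed and its product quenches rhodamine fluorescence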;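 on largest response in the series, negative = inhibition: 0% = enzyme reaction without inhibitor and -100% = no enzyme wells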
Details: Biochemical Sfp PPTase activity
Excerpt: Assay Submitter: Michael Burkart, University of California, San Diego
Screening Center PI: Austin, C.P.
Screening Center: NIH Chemical Genomics Center [NCGC]
The covalent attachment of a phosphopantetheinyl (4'-PP) arm to a variety of synthases and other proteins is a key posttranslational protein modification. The 4'-PP is installed on the proteins post-translationally from coenzyme A (CoA) on a conserved serine residue by action of phosphopantetheinyl transferase (PPTase) enzymes. Phosphopantetheinylation is essential for synthase activity, and removal of the PPTase gene precludes natural product synthesis in microorganisms, or in the case of fatty acid biosynthesis, renders the organism unviable. PPTase enzymes belong to a distinct structural superfamily. Within bacteria, these enzymes are grouped into two classes based upon primary structure, the AcpS-Type and Sfp-Type PPTases.
Sfp-type PPTases, corresponding to an activator of surfactin production in Bacillus subtilis, are responsible for modifying type I polyketide and nonribosomal peptide synthases of prokaryotes. Sfp-type PPTases are responsible for the activation of a variety of pathogen-associated virulence factors. Among these compounds are toxins such as mycolactone from Mycobacterium ulcerans, siderophores such as vibriobactin from Vibrio cholerae or mycobactin from Mycobacterium tuberculosis, as well as the mycolic acids which form the waxy cell wall of Mycobacteria. The biosyntheses of these natural products are considered attractive targets for drug design.
In search of small molecule Sfp-PPTase inhibitors, a fluorescence quenching assay was developed for detection of Bacillus subtilis Sfp-PPTase enzymatic activity in a miniaturized high-throughput format. The consensus ybbr acceptor peptide […] was N-terminally labeled with Black Hole Quencher-2 (BHQ-2) and used in combination with rhodamine-labeled coenzyme A as a co-substrate.
Inhibition of Sfp-PPTase was detected by recording the fluorescence intensity change over a 30-minute reaction period at a 525 nm excitation and 598 nm emission. Reagents were supplied by Michael Burkart and Timothy Foley, University of California at San Diego.
This BioAssay deposition is for validation of the developed Sfp-PPtase assay.
Assay Buffer: 50 mM Hepes-Na pH 7.6, 10 mM MgCl2, 0.01% Nonidet P-40, and 0.01% BSA.
3 uL of Sfp-PPTase enzyme (final concentration 15 nM) and 1 uL of substrate mixture (final concentration for rhodamine-CoA and BHQ-2-YbbR 5 uM and 12.5 uM, respectively) dispensed in columns 1, 2, 5 - 48. Columns 1 and 2 used to generate neutral control (uninhibited reaction)
Three uL of reagents, consisting of buffer (in columns 3 and 4 as negative control) and Sfp-PPTase (in columns 1, 2, 5 - 48) were dispensed into 1,536-well Greiner black solid bottom plate. Compounds (23 nL) were transferred via Kalypsys pintool equipped with 1,536-pin array. The plate was incubated for 15 min at room temperature, followed by the addition of 1 uL substrate to start the reaction. The plate was then centrifuged at 1000 rpm for 15 seconds, and the fluorescence intensity recorded on a ViewLux High-throughput CCD imager (Perkin-Elmer) using standard BODIPY optics (525 nm excitation and 598 nm emission). The plate was then incubated for 30 minutes, and a second read on the ViewLux was performed. The fluorescence intensity difference over the 30-minute period was used to calculate the respective reaction rate for each well.
Potency means the concentration at half of the fitted maximal effect.

SMILES | largest response in the series, negative = inhibition | Potency
O=C1OC2(CCCCC2)CC2=C1C1O[C@](c3ccsc3)(Cc3ccccc31)O2 | -2.9% | –
CCC1=Nc2cc(C(=O)NCCN3CCCC3)ccc2Sc2ccc(C)cc21 | -8.33% | –
O=C(CSc1nncs1)NC1CCCc2ccccc21 (stereo not given) | 15.6% | –
C=CCc1c(C)nc2cc(-c3ccccc3)[nH]n2c1=O | 7.41% | –
COc1cc2c(cc1OC)CN(C(=O)c1cc(S(=O)(=O)N3CCCCC3)ccc1Cl)CC2 | 8.46% | –
CN(Cc1ccccc1)Cc1ccccc1F | – | 50.1 µM (active)
CCNC(=S)Nc1ccc(OC(F)(F)F)cc1 | 14.8% | –
Cc1cccc(C(=O)Nc2ccc(Oc3cnccn3)cc2)c1 | 11% | –
CC(=O)N1Cc2ccccc2CC1C(=O)O (stereo not given) | 6.16% | –
COC(=O)c1ccc(NC(=O)CSc2nnc(CNc3ccc(OC)cc3)n2C)cc1 | 7.16% | –
O=[N+]([O-])c1cccc(/C([O-])=C(/C(=S)Nc2ccccc2F)[n+]2ccccc2)c1 | – | 17.8 µM (active)
CCCN1CCC(=O)N(C(CSc2ccc(OC)cc2)Cc2ccccc2)CC1 (stereo not given) | -7.33% | –
Cn1c(CC(=O)Nc2ccc(F)cc2)nnc1SCC(=O)NC1CCCCC1 | 16% | –
CCOc1ccc2nc(N(CCN(C)C)C(=O)c3ccc4ccccc4c3)sc2c1 | – | 79.4 µM (active)
Cc1ccc(-c2csc(NC3OC(=O)c4ccccc43)n2)cc1 (stereo not given) | 7.08% | –
CCOc1cc(-c2cc(-c3ccc(NC(C)=O)cc3)nc(N)c2C#N)ccc1O | 10.7% | –
O=C1CCN(Cc2ccccc2)CCN1[C@H](CSc1ccccc1)c1ccccc1 | 2.51% | –
CCCN1CC=C2C(C#N)=C(N)C(C#N)(C#N)C(c3cc(OC)ccc3OC)C2C1 (stereo not given) | -12.4% | –
Cc1ccc2nc(-c3ccc(Br)cc3)cn2c1 | 17% | –
N#CCC(=O)NC1CCC(CC2CCC(NC(=O)CC#N)CC2)CC1 (stereo not given) | -5.45% | –
COc1ccccc1CNC(=O)C1CCN(S(=O)(=O)c2ccc3c(c2)CC(C)N3C(=O)C2CC2)CC1 (stereo not given) | -7.76% | –
N=c1c2c(-c3ccccc3)c(-c3ccccc3)oc2ncn1Cc1ccco1 | -5.12% | –
O=C(CN1CCN(c2ccc(O)cc2)CC1)Nc1ccc(-c2ccccc2)cc1 | – | 44.7 µM (active)
COc1ccc2[nH]c(=S)cc(C)c2c1 | – | 39.8 µM (active)

SMILES | largest response in the series, negative = inhibition | Potency
COc1cc(/C=N/N2CCN(c3ccccc3)CC2)ccc1OC(C)=O | 16.9% | –
COc1cccc(S(=O)(=O)NCc2ccc(C(=O)NCc3ccccn3)cc2)c1 | 12.9% | –
COc1cccc(NC(=O)CN(C)C(=O)c2ccccc2CCc2ccccc2)c1 | 4.61% | –
O=C(c1cnc(Cl)c(Cl)c1)N1CCN(S(=O)(=O)c2ccc(F)cc2)CC1 | -5.59% | –
Clc1ccccc1-c1cc(NCCN2CCOCC2)ncn1 | – | 79.4 µM (active)
CCN(C(=O)CSc1ncn[nH]1)c1cccc2ccccc12 | – | 39.8 µM (active)
CC(NC(=O)c1ccco1)c1ccc2c(c1)OCO2 (stereo not given) | 11.2% | –
COc1ccccc1-c1nnc(NC(=O)c2cccc(N3C(=O)CCC3=O)c2)o1 | 2.11% | –
CS(=O)(=O)c1sc(C(=O)NC(=S)Nc2ccc(OC(F)(F)F)cc2)c2c1C=CCC2 | – | 44.7 µM (active)
C=CCc1ccccc1OCC(O)CN1CCN(CCO)CC1 (stereo not given) | 5.68% | –
CN1CCc2c(sc3c2c(NCc2ccco2)nc2nnnn23)C1 | – | 11.2 µM (active)
Cc1sc2ncn(CC(=O)NCCN(C)C)c(=O)c2c1S(=O)(=O)N1CCC(C)CC1 | 16.8% | –
Cc1nc2ccccc2c(=O)n1Cc1ccc([N+](=O)[O-])cc1 | -0.474% | –
COc1cc(C(C(=O)NC2CCCC2)N(C(=O)c2ccco2)c2ccccc2C(C)=O)cc(OC)c1OC (stereo not given) | 9.66% | –
CCCCC(=O)Nc1nnc(S(=O)(=O)N(C)Cc2ccco2)s1 | -1.11% | –
CC1(C)CC(=O)c2cnc3nc4ccccc4n3c2C1 | – | 50.1 µM (active)
Cc1nnc(SCC(=O)Nc2cccc(N)c2)n1-c1ccccc1 | 20% | –
Cc1cccc(Oc2c([N+](=O)[O-])c(=O)n(C)c3ccccc23)c1 | – | 6.31 µM (active)
COc1cccc(-n2c(=S)sc3c(=O)n(-c4ccccc4OC)c(SCC4OCCO4)nc32)c1 | -1.29% | –
CCOC(=O)C1CCCN(S(=O)(=O)c2ccc(-n3cnnn3)c(C)c2)C1 (stereo not given) | 13.1% | –
COc1ccc(C(=O)Nc2cc(C)c(NC(=O)c3ccccc3OC)cn2)cc1 | -0.964% | –
COc1ccc(/C=C2\SC(=S)N(CCC(=O)Nc3cccc(C(=O)O)c3)C2=O)cc1OC | -8.44% | –
Cc1cccc(NC(=O)C(C)SCc2ccccc2)c1 (stereo not given) | 3.73% | –
O=C(CCC1CCCC1)N=C1SC2CS(=O)(=O)CC2N1Cc1ccccc1 (stereo not given) | 11.9% | –

SMILES | largest response in the series, negative = inhibition | Potency
CSc1ncccc1C(=O)NC1CCCCCC1 | 8.17% | –
COc1ccc2[nH]c(=O)c(CN(Cc3nnnn3CCc3ccccc3)CC3CCCO3)cc2c1 (stereo not given) | 0.899% | –
CCOC(=O)c1ccc(NC(=O)c2cccnc2)cc1 | 10.5% | –
COc1ccc(OC)c([C@H](O)CNC(=O)CN)c1 | 4.71% | –
CN(CCC(=O)Nc1cc(S(=O)(=O)N(C)C)ccc1Cl)CC(=O)Nc1ccc(F)cc1 | 13.5% | –
Cc1cc(=O)[nH]c(=S)[nH]1 | – | 31.6 µM (active)
CSc1ccccc1N1CCN(CCCCCC(=O)NC2CCCc3ccccc32)CC1 (stereo not given) | -7.93% | –
O=c1[nH]c2c(c(=O)n1Cc1ccccc1)CCC2 | 4.99% | –
O=C(Nc1cccc([N+](=O)[O-])c1)Nn1cnnc1 | 16.6% | –
C#CCC(C(=O)OC)(C(=O)OC)C(C[N+](=O)[O-])c1ccccc1 (stereo not given) | -5.44% | –
CCC1S/C(=N/N=C/c2ccco2)NC1=O (stereo not given) | 3.46% | –
CCCCC(CC)CNC(=O)C(=O)C1C(=O)Nc2ccccc21 (stereo not given) | 22% | –
O=C(N/N=C/c1ccc([N+](=O)[O-])o1)c1cccc(S(=O)(=O)N2CCOCC2)c1 | -9.66% | –
CC(=O)N(C1=C(Cl)C(=O)c2ccccc2C1=O)c1ccc(C(=O)O)cc1 | – | 1 µM (active)
CC(C(=O)NC1CCCCC1)N1C(=O)c2cccc3cccc1c23 (stereo not given) | 4.03% | –
Cc1cccc(C(=O)NC(=S)N(C)C2CCCCC2)c1 | 17.9% | –
CC(C)(C)OC(=O)NCCCCC1=CC2=CC(=O)C(C)(OC(=O)c3cccs3)C(=O)C2=CO1 (stereo not given) | -1.92% | –
O=C(/C=C/c1ccc(Cl)cc1Cl)c1cccnc1 | – | 31.6 µM (active)
CCC(c1nnnn1C1CCCC1)N(Cc1cccs1)Cc1cc2cccc(C)c2[nH]c1=O (stereo not given) | 9.11% | –
CCOC(=O)c1ccccc1CN1C(=O)c2ccccc2S1(=O)=O | -2.27% | –
O=C(c1cccnc1)N(c1cc2sc(=O)oc2c2ccccc12)S(=O)(=O)c1ccccc1 | – | 3.98 µM (active)
S=C(Nc1ccc(Br)cc1)NC1CCN(Cc2ccccc2)CC1 | 5.78% | –
CCOc1ccc(S(=O)(=O)NCCSc2ccccc2)cc1 | 6.97% | –
COc1cc(S(=O)(=O)N2CCN=C2c2ccccc2)ccc1Cl | 14% | –

SMILES | largest response in the series, negative = inhibition | Potency
CC(C)c1nnc(NC(=O)CCC(=O)N2CCN(c3cccc(Cl)c3)CC2)s1 | 0.428% | –
COc1ccccc1OCCNCC(O)COc1cccc2[nH]c3ccccc3c12 (stereo not given) | -10.5% and 8.7% and -18.4% | 50.1 µM (active)
Cc1ccc2sc(NNC(=O)c3ccc4c(c3)OCCO4)nc2c1C | – | 28.2 µM (active)
COC(=O)[C@@]1(Cc2ccc(OC)cc2)[C@H]2c3cc(C(=O)N4CCCC4)n(Cc4ccc(OC(F)(F)F)cc4)c3C[C@H]2CN1C(=O)c1ccccc1 | 6.34% | –
Cc1ccc(S(=O)(=O)NCC2CCC(C(=O)N3CCOCC3)CC2)cc1 (stereo not given) | 10% | –
C=CCn1c(C23CC4CC(CC(C4)C2)C3)n[nH]c1=S | 14.6% | –
Cc1cccc(N=C2NN=C(c3c[nH]c4ccccc34)CS2)c1 | -49.9% | –
CCOC(=O)C1(Cc2ccccc2C)CCCN(S(C)(=O)=O)C1 (stereo not given) | -1.45% | –
Cn1c(CC(=O)Nc2ccccc2)nnc1SCC(=O)c1ccccc1 | – | 35.5 µM (active)
COc1ccc(C=Nc2cccc3ncccc23)cc1 | -8.45% | –
Cc1ccc(C(=O)NC(=S)NCCN2CCOCC2)cc1 | 0.183% | –
O=C(CN1CCCC1)Nc1sc2c(c1C(=O)Nc1ccccc1)CCCC2 | -1.37% | –
CC1CCCN(CCOCCOc2ccccc2-c2ccccc2)C1 (stereo not given) | -31.6% | –
O=c1c2cc(Br)ccc2nc(-c2cccc(Cl)c2)n1O | 10.6% | –
Cc1cccc(NC(=O)c2sc3nc(N4CCOCC4)c4c(c3c2N)CCCC4)c1 | – | 17.8 µM (active)
COc1ccc(CN2C3CCCC2CC(NC(=O)c2cccc(F)c2)C3)cc1 (stereo not given) | 9.04% | –
Cc1ccc(S(=O)(=O)NCCC(=O)Nc2cccc(S(N)(=O)=O)c2)cc1C | -1.6% | –
CCCOc1ccc(C2c3c(oc4cc(C)c(C)cc4c3=O)C(=O)N2CCCN2CCOCC2)cc1 (stereo not given) | – | 50.1 µM (active)
COc1ccc(-c2n[nH]c3c2CN(C(=O)c2ccc(F)cc2)CC3)cc1 | 5.79% | –
O=C(Cc1ccc(Br)cc1)NCCN1CCOCC1 | 14.6% | –
c1ccc(-c2cc(-c3ccccc3)[nH]n2)cc1 | 4.07% | –
COc1ccc(N(Cc2cc3cc(OC)ccc3[nH]c2=O)S(C)(=O)=O)cc1 | -8.56% | –
